Bioassay records as filed in PubChem.
MARV entry inh: inhibitors of Marburg virus binding or cell entry | Marburg virus pseudotyped entry inhibition, cell reporter | Potency, µM (doses to about 37.8 µM), actives largely listed as inhibitors | hit rate 1.8% among 300,000; calls by dose curve; tested in HEK293 cells
CHX counter: counter-screen hit for Shiga toxin inhibitors, cycloheximide. max response, %. AID 2314. cell reporter, cycloheximide protein synthesis inhibition counterscreen. hit rate 12% among 300,000; in the data active means max response mostly above about 13%, no sharp cut-off; inactive means mostly below about 14%; further: read at 38.3 µM for the half of the compounds with a filed dose
Shiga toxin inh: Shiga toxin inhibition; Vero cells, Shiga toxin protein synthesis inhibition reporter; inhibition, % at 38.7 µM; hit rate 9.2% among 290,000; in the data active means inhibition mostly above about 28%, no sharp cut-off; inactive means mostly below about 43%
Pf growth 48h: P. falciparum growth inhibition at 48 hours (one generation) | Potency, µM (doses to about 28.7 µM), actives largely listed as inhibitors | AID 504832 | hit rate 5.9% among 310,000 | P. falciparum luciferase growth in erythrocytes, 48 h
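Luciferase-expressing P. falciparum in infected erythrocytes (2% hematocrit, 0.1% parasitemia final) in RPMI 1640/0.5% Albumax were exposed to compound for 48 hours at 37 C, 5% CO2; growth read as luminescence.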
Pf growth 96h: P. falciparum growth inhibition at 96 hours; Potency, µM (doses to about 28.7 µM), hits mostly inhibitors; hit rate 6.9% among 320,000; P. falciparum luciferase reporter growth, 96 h
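Plates of compound plus infected erythrocytes (2% hematocrit, 0.05% parasitemia final) incubate 96 hours, 37 C, 5% CO2. Detection reagent added; reduced luminescence from the parasites' luciferase reporter flags inhibition.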
Lassa entry inh: blocks Lassa virus binding to or entry into cells | Potency, µM (doses to about 37.9 µM), hits mostly inhibitors | Lassa virus pseudotype entry inhibition, cell reporter | hit rate 1.2% among 300,000; calls by dose curve; tested in HEK293 cells; further: nearly all actives have a fitted effect of over 50% in size
Hits are given with their value; . = inactive; ? = inconclusive; / = not tested or not shown; + = active, no number; ! = not active in a repeat; [ ] = remark or other dose. An excerpt weighted towards active compounds, which were near 19% of everything screened. Unless noted, the call rests on the fitted dose curve; in most records, active means well fitted inhibition curve with a large enough effect; inconclusive means small, poorly fitted or top-dose-only effect, or another doubt; inactive means no such curve, though single readings can be large or run the other way.

SMILES	MARV entry inh	CHX counter	Shiga toxin inh	Pf growth 48h	Pf growth 96h	Lassa entry inh
CC1=C(C(=O)Nc2cccc(C(=O)NCc3ccccc3C)c2)SCCO1	/	.	.	?	.	/
O=C(NCCCCCNC(=O)c1cccnc1)c1cccnc1	.	.	.	.	.	.
Cc1ccc(NC(=O)CCNS(=O)(=O)c2cccc3nonc23)cc1	.	.	.	.	.	?
CC1CN(C(=O)CN2C(=O)NC3(CCCC3)C2=O)C(=Nc2cccc(S(=O)(=O)N(C)C)c2)S1 (centres undefined)	.	/	/	?	.	.
O=C(NCc1nnc(SCC(=O)N2CCC(Cc3ccccc3)CC2)o1)c1ccccc1F	.	.	.	.	13.1µM	.
COc1ccccc1C(=O)Nc1nnc(CCc2ccccc2)s1	?	.	.	.	?	?
COc1ccc(CCNC(=O)c2cc(S(=O)(=O)N3CCCCCC3)ccc2OC)cc1OC	.	/	/	?	13.1µM	?
O=C(COC(=O)c1ccc(Cl)nc1)NC(=O)c1ccc(OC(F)F)cc1	.	/	/	.	.	.
COc1cccc(CNC(=O)CCC2CCCN(Cc3cc(Cl)ccc3O)C2)c1 (centres undefined)	.	.	.	.	.	?
O=C(Nc1cccc(S(=O)(=O)N2CCCCCC2)c1)C1CCC1	.	/	/	?	13µM	?
CCc1nc2ccccc2c(C(=O)OCC(=O)NCc2ccc3c(c2)OCO3)c1C	.	.	.	.	?	.
Cc1noc(C)c1COc1cccc(C(=O)Nc2ccc3c(c2)OCO3)c1	/	28	61	.	.	/
CCOc1ccccc1CNC(=O)CCC(=O)N1Cc2ccccc2Oc2ncccc21	?	.	.	.	9.28µM	.
Cc1ccc2nc(NC(=O)c3ccc(S(=O)(=O)N4CCCc5ccccc54)cc3)sc2c1	?	.	.	?	?	?
CC(=O)N1CCN(CC(=O)Nc2ccccc2Sc2ccccc2)CC1	?	.	.	.	?	10µM
Cc1cccc(NC(=S)N/N=C/c2cccn2Cc2ccc(F)cc2)c1	?	.	.	.	?	.
CC(=O)n1c(Cl)c(NC(=O)CCl)c2ccccc21	?	.	.	/	2.08µM	?
Cc1ccc(C(=O)Nc2nccs2)cc1	.	37	116	.	.	.
Nn1c(COc2ccccc2)nc2ccccc2c1=O	.	48	57	.	.	.
COc1cc2ccccc2cc1C(=O)NC(=S)Nc1cccc(C(=O)O)c1	?	.	.	.	.	.
O=C(NCCCc1ccccc1)c1ccc(F)cc1	?	34.5	54.9	.	16.5µM	?
Oc1ccc(Nc2nc(NCC3CCCO3)c3ccccc3n2)cc1 (centres undefined)	?	.	.	1.7µM	.	?
COc1cccc(NC(=O)N2CCc3ccccc3C2)c1	.	70	91	.	.	.
Cc1ccc(/C=C2/NC(=O)[C@H](C)NC2=O)cc1	/	14.9	.	/	.	/
Cc1ccc(S(=O)(=O)N2CCC(C(=O)OC(C)C(=O)NCc3ccc4c(c3)OCO4)CC2)cc1 (centres undefined)	.	.	.	.	.	?
SMILES	MARV entry inh	CHX counter	Shiga toxin inh	Pf growth 48h	Pf growth 96h	Lassa entry inh
CCOC(=O)c1cnc2c(c(C3CC3)nn2C)c1N1CCOCC1	?	.	.	.	.	.
CC(N)Cc1c[nH]c2ccc(OCc3cccs3)cc12 (centres undefined)	20.6µM	/	/	/	/	.
CCOC(=O)CSc1nc2cc(C)cc(C)c2cc1C#N	.	14	.	.	/	?
C=CCn1c(C)cc(-c2csc(NCC)n2)c1C	?	43	89	?	?	.
C/C(=N\NC(=O)c1ccc(Cl)cc1)c1ccc2[nH]ccc2c1	.	24	.	.	?	.
COC(=O)Cn1c(C)c(C#N)c2ccccc21	.	.	.	.	.	.
CCN(CC)CCCNc1nc(-n2nc(C)cc2C)nc2sc3c(c12)CC(C)(C)OC3	?	13	.	?	?	?
Cc1cc(=O)cc(C)n1-c1ccccc1N	/	.	.	.	.	/
CCC1CCCCN1C(=O)COC(=O)c1cc(=O)[nH]c2ccccc12 (centres undefined)	?	/	/	/	/	.
Cc1ccc(OCCCCn2ccnc2C)c(C)c1	?	.	.	?	.	.
Cc1onc(-c2ccccc2Cl)c1C(=O)NC(=S)Nc1ccc(C(C)(C)C)cc1	/	.	.	?	6.6µM	/
CCCn1nnnc1-c1ccc(Cl)cc1	.	.	.	.	.	.
c1cncc(-c2nc3ccccc3[nH]2)c1	?	37!	71!	.	.	.
COCc1nc(-c2ccc(-c3ccc(OC)cc3)nc2OC)no1	?	47	+	.	?	.
COC(=O)c1ccc(NC(=O)c2ccc(C)cc2)o1	.	22.2	48.5	.	.	.
COc1ccc(CCn2c(C)cc(C(=O)COC(=O)c3ccc(NC(=O)CC#N)cc3)c2C)cc1	/	.	.	?	?	/
COc1ccc(-c2ccc(=O)n(CC(=O)NCC3COCCO3)n2)cc1 (centres undefined)	.	/	/	.	?	.
CC1Cc2nc(SCC(=O)N3CCN(c4ccccc4)CC3)n(CCc3ccccc3)c(=O)c2S1 (centres undefined)	/	.	.	9.3µM	?	/
O=C(CCl)N1c2ccccc2SCC1c1ccccc1 (centres undefined)	?	.	.	?	?	?
Cc1ccc(-c2cc(C(F)F)n3ncc(C(=O)N4CCCc5ccccc54)c3n2)cc1	?	.	.	?	.	.
COC(=O)c1nn(-c2ccc(C)cc2)ccc1=O	.	.	.	.	.	.
COc1ccc(N=Nc2c(N)n[nH]c2N)cc1	?	27	45	.	.	.
CCCCCCn1c(/C=C/c2ccccc2)nc2ccccc21	/	46.8	101.3	/	/	?
COc1cccc(CN(C)C(=O)C(CCSC)NS(=O)(=O)c2ccc3c(c2)OCCO3)c1OC (centres undefined)	?	/	/	12µM	?	?
O=C(c1cc(-c2cccc(Br)c2)nc2ccccc12)N1CCCC1	/	.	.	?	.	/
COc1ccccc1N1CCN(S(=O)(=O)c2c(C)sc3ncn(CC(=O)Nc4cccc(Cl)c4)c(=O)c23)CC1	?	/	/	/	/	.
CCCCNC(=S)N/N=C/c1ccc(C#N)cc1	?	.	.	.	9.3µM	.
CCCC1=NN(c2ccc([N+](=O)[O-])cc2)C(=O)/C1=C\N(C)C	.	11.2	.	.	.	.
